Hits are enriched below; roughly 7.5% of the tested compounds scored in any of these assays.
FLuc counter – qHTS profiling assay for firefly luciferase inhibitor/activator using purifed enzyme and Km concentrations of substrates (counterscreen for miR-21 project). Luciferin 4-monooxygenase (Photinus pyralis), P08659. purified FLuc, Km substrates, luminescence inhibition. Potency, µM (titrated, usually from 57.5 µM), for inactives: top-dose activity change, negative = inhibition, hits mostly inhibitors. actives 6.9% (n = 360,000);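 note: plate controls were vehicle for no effect and reference inhibitor for full effect; nearly all actives have a fitted effect of over 55% in size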
Target sequence (P08659 whole entry, looked up): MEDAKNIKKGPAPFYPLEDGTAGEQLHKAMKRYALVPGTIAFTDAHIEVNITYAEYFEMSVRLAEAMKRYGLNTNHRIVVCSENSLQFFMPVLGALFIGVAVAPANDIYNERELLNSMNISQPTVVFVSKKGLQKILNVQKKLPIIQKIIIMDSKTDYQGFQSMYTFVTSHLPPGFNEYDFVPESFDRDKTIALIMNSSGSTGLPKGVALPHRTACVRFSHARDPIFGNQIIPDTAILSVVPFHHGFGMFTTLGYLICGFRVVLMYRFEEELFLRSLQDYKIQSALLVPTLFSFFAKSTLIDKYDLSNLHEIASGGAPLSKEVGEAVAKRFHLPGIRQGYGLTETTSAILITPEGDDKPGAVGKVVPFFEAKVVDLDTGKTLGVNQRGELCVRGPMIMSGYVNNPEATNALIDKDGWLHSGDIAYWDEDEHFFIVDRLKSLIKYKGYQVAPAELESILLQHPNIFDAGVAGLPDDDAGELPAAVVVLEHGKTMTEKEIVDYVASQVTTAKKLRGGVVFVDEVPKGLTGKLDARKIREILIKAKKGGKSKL
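Biochemical qHTS of compounds, final roughly 60 µM downward over six points, against 10 nM purified firefly luciferase using Km concentrations of substrates (10 uM D-luciferin, 10 uM ATP) in Tris acetate pH 7.5 buffer; luminescence output.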
KinaseGlo FLuc – Counterscreen for Luciferase (Kinase-Glo TM) Inhibition. actives 0.28% (n = 200,000). AID 1379, 2008. Luciferin 4-monooxygenase (Photuris pensylvanica), Q27757. Kinase-Glo luciferase, ATP luminescence, 8 min. Potency, µM (top dose mostly 38.3 µM), for the others: at the highest dose activity change, negative = inhibition, most hits filed as inhibitors; note: % is set by controls: 0 for no effect and ±100 for the full control effect; nearly all actives have a fitted effect of over 60% in size
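Kinase-Glo luciferase light output from ATP and luciferin was measured with 10 uM ATP, within the enzyme's linear range. Buffer: 50 mM imidazole pH 7.2, 50 mM KCl, 7 mM MgCl2, 0.01% Tween 20, 0.05% BSA; luminescence read after 8 min at ambient temperature.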
Rab9 promoter act – qHTS Assay for Rab9 Promoter Activators; Huh7 Rab9 promoter-luciferase reporter, luminescence, 24 h; Potency, µM (top dose mostly 9.22 µM), without a hit: at the highest dose activation, negative = inhibition, actives largely listed as activators; actives 2.8% (n = 320,000); note: % of control where 0% means no effect; nearly all actives have a fitted effect of over 60% in size
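Stable Rab9-luc Huh7, 1500 cells/well, 2 h settle; cmpd in DMSO, 24 h, 37 °C/5% CO2; luciferase reagent 10 min RT; luminescence.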
ELG1 genotox – qHTS screen for small molecules that induce genotoxicity in human embryonic kidney (HEK293T) cells expressing luciferase-tagged ELG1; AID 504466, 2011; Potency, µM (titrated, usually from 46 µM), for the others: at the highest dose activity change, positive = activation, most hits filed as activators; HEK293T ELG1-luciferase reporter, luminescence, 16 h; actives 1.3% (n = 330,000); note: % of control where 0% means no effect; nearly all actives have a fitted effect of over 60% in size
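Quantitative HTS format in 1536-well plates. HEK293T ELG1-luciferase reporter cells receive test compound and are incubated 16 hr at 37 °C, 5% CO2; ONE-Glo added, 30 min room temperature, then luminescence read.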
SMN2 splice up – qHTS Assay for Enhancers of SMN2 Splice Variant Expression; HEK293 SMN2-luciferase splicing reporter, luminescence, 30-36 h; Potency, µM (doses to about 46.1 µM), for inactives: at the highest dose activity change, positive = activation, usual class: activators; actives 2.8% (n = 210,000); AID 1458, 2008; note: % of control where 0% means no effect; nearly all actives have a fitted effect of over 55% in size
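qHTS luciferase splicing reporter: luminescence rises when SMN2 exon 7 is included in transfected HEK293 cells. Compound exposure lasted 30-36 h at 37C, with 4.5 mM final sodium butyrate as control, followed by a ONE-Glo read.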
NPC1 prom act – qHTS Assay for NPC1 Promoter Activators; Huh7 NPC1 promoter luciferase reporter, 24 h; Potency, µM (highest dose often 9.22 µM), without a hit: at the highest dose activation, actives largely listed as activators; actives 2.4% (n = 320,000); note: % of control where 0% means no effect; nearly all actives have a fitted effect of over 60% in size
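In 1536-well qHTS, Huh7 cells harboring an NPC1 promoter–luciferase construct received compound for 24 h; activation was quantified by luminescence following luciferase reagent addition.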
Numbers without * were called inactive; ? = inconclusive; · = no result shown; [ ] = another dose, or the depositor's remark. Calls come from the whole dose curve; as a rule, active = well fitted curve in the direction sought with a large enough effect; inconclusive = small, poorly fitted or top-dose-only effect, or another doubt; inactive = no such curve, though single readings can be large; an effect the other way counts as inactive or inconclusive. Potency is the fitted concentration of half-maximal effect.

SMILES	FLuc counter	KinaseGlo FLuc	Rab9 promoter act	ELG1 genotox	SMN2 splice up	NPC1 prom act
COCC1=C2c3ccccc3[C@@H]3CNC(=O)C3(C(=O)OC)C[C@@H]2n2c(=O)n(-c3ccccc3)c(=O)n2C1 (stereo partly drawn)	·	-2.0%	·	·	29.8%	·
CCOC(=O)CNC(=O)CSc1nc(-c2ccc(OC)cc2)ns1	12µM*	0.5%	17.0%	-0.1%	6.1%	5.1%
CC1(C)CC(=O)c2cc(OCC(=O)O)ccc2O1	-0.5%	-7.3%	1.6%	4.6%	-5.0%	-2.7%
O=S(=O)(c1ccc(Cl)c(NC(=S)N/N=C/c2c(F)cccc2F)c1)N1CCOCC1	3.5%	·	-4.9%	2.1%	·	-3.9%
O=c1c(Cc2c(F)cccc2Cl)c(O)ccn1CCc1ccccn1	0.3%	1.2%	-0.9%	-0.2%	-1.2%	-1.9%
COc1ccc(C(=O)N/N=C/c2c(C)[nH]c(=O)[nH]c2=O)cc1	-6.7%	0.1%	-0.5%	0.1%	-2.7%	6.2%
COC(=O)c1ccccc1NC(=O)c1ccc(-c2ccccc2F)o1	3.4%	0.6%	?	?	5.01µM*	3.16µM*
COc1ccccc1-c1nnc(-c2ccc(N3CCOCC3)cc2)o1	19µM*	6.1%	?	15.7%	5.62µM*	?
CC(=O)Nc1ccc(Nc2ncnc3c2cnn3-c2cccc(C)c2)cc1	-15.4%	-0.1%	3.16µM*	10.3%	?	2.82µM*
COc1ccc2c(=O)c3ccccc3oc2c1	12µM*	·	?	?	·	3.55µM*
O=C(CSc1nc2c(sc3ccccc32)c(=O)n1CCCC(=O)NC1CCCC1)Nc1ccc(F)cc1	-2.0%	·	·	·	-7.6%	·
CCOC(=O)CCc1c(C)nc2cc(-c3ccc(Cl)cc3)[nH]n2c1=O	-6.4%	-0.9%	19.0%	-0.9%	27.6%	11.0%
CC(C)(C)c1ccc(C(=O)Nc2onc3c2CCCC3)cc1	0.338µM*	·	·	·	11.2µM*	·
COc1ccc(-n2nc(C(=O)NCC(=O)N3CCN(c4ccccc4OC)CC3)c3ccccc3c2=O)cc1OC	3.79µM*	·	17.1%	-5.2%	·	14.3%
CCn1ccc2c(OCC(=O)Nc3ccc(C)c(Cl)c3)cccc2c1=O	-1.9%	·	·	·	·	·
COc1ccc(-c2nc(CSCC(=O)NCc3ccco3)c(C)o2)cc1	16.9µM*	-4.1%	-7.4%	-1.8%	-40.8%	1.1%
O=C(CSc1nc2ccccc2o1)Nc1nc(-c2ccccc2)cs1	21.3µM*	-2.9%	1.9%	?	?	14.9%
Cc1c(C(C)(C)C)sc(=NC(=O)c2ccccc2O)n1C	0.953µM*	·	1µM*	?	·	2.82µM*
Cc1ccc(NC(=O)C2OCCc3ccccc32)cc1Cl (stereo not drawn)	23.9µM*	-0.3%	10.5%	11.2%	1.7%	7.3%
Oc1ccc(Nc2ncnc3ccccc23)cc1	?	·	3.6%	8.6%	·	-0.7%
CCS(=O)(=O)c1ccc(O)c(NC(=O)/C=C/c2ccc(Cl)cc2)c1	?	·	-2.4%	-3.9%	·	0.0%
O=C(Cn1ncc2c(=O)oc3ccccc3c21)Nc1cc(F)ccc1F	-6.7%	·	·	·	16.4%	·
O=C(O)c1cccc(NC(=S)NC(=O)c2ccc(-c3ccc(Cl)cc3)o2)c1	15.1µM*	1.6%	?	9.2%	72.7%	17.7%
CCc1cccc(NC(=O)c2cn3c4c(ccc(Cl)c4c2=O)OC(C)C3)c1 (stereo not drawn)	-3.2%	·	·	·	·	·
COc1ccc(/C(C)=N/Nc2ccc(C(=O)O)cc2)c(OC)c1	7.57µM*	-2.3%	1.78µM*	?	15.8µM*	?
SMILES	FLuc counter	KinaseGlo FLuc	Rab9 promoter act	ELG1 genotox	SMN2 splice up	NPC1 prom act
COc1ccc(C(=O)n2nc(-c3ccc(Cl)cc3)nc2NCc2ccco2)cc1	-2.5%	·	·	·	9.2%	·
CNc1ncnc2c1cnn2-c1ccc(C)c(C)c1	10.7µM*	·	·	·	·	·
C=CCN1C(=O)S/C(=C\c2ccc(N3CCOCC3)cc2C)C1=O	6.01µM*	-1.6%	3.55µM*	?	·	?
Cc1cc(C)c2sc(N3CCN(C(=O)C4CC4)CC3)nc2c1	12µM*	·	·	·	·	·
O=C(CCCOc1ccc(Cl)cc1Cl)Nc1ccncc1	23.9µM*	-3.2%	-0.4%	-0.1%	-21.5%	-3.1%
CC1CCC(=O)N(CCSc2ccccc2)CC1 (stereo not drawn)	5.36µM*	·	0.891µM*	?	·	1.12µM*
Cc1c([N+](=O)[O-])c(C(=O)Nc2ccc3c(c2)OCCO3)nn1C	?	12.6µM*	?	11.6µM*	12.6µM*	?
COc1ccc(S(=O)(=O)NCCc2sc(-c3cccc(F)c3)nc2C)cc1	-1.3%	·	·	·	·	·
COC(=O)c1ccccc1NC(=O)c1cccc(COc2ccccc2Cl)c1	16.9µM*	-1.4%	0.447µM*	?	11.2µM*	?
O=C(CNC(=O)c1ccco1)Nc1ccncc1	-1.0%	·	-1.8%	3.5%	·	-2.0%
Fc1ccc2nc(Nc3ccccc3)sc2c1	7.57µM*	-4.1%	2.24µM*	?	15.8µM*	2.82µM*
CC(C)c1ccc(NC(=O)C2CCN(S(=O)(=O)c3cccc4nonc34)CC2)cc1	1.8%	·	·	·	0.2%	·
O=C(COc1ccc(Cl)cc1Br)Nc1ccncc1	9.53µM*	·	2.3%	?	·	?
C/C(=N\N=c1/sc2ccccc2n1C)c1ccc(N2CCOCC2)cc1	2.39µM*	-2.1%	21.0%	9.0%	11.9%	-2.3%
CCCC(=O)Nc1nc(-c2ccc(OC)cc2)cs1	?	17.1%	?	?	?	24.1%
CC(=O)c1ccc2c(c1)C1C=CCC1C(C(=O)O)N2 (stereo not drawn)	?	-9.1%	-14.2%	-0.1%	6.8%	1.5%
COc1ccc(CCNC(=O)CN(c2ccccc2)S(=O)(=O)N(C)C)cc1OC	-0.6%	·	·	·	-1.9%	·
CSc1cccc(NC(=O)/C=C/c2ccc(Cl)cc2)c1	3.38µM*	-2.9%	24.9%	0.1%	26.6%	?
Cc1ccc2c(c1)N(C(=O)N1CCC(C(=O)NCc3cccs3)CC1)CC(C)O2 (stereo not drawn)	-2.4%	·	·	·	·	·
COc1ccc(-c2csc(NC(=O)CSCC(=O)Nc3cc(C)on3)n2)cc1	?	·	1.3%	0.6%	·	8.3%
C#C[C@]1(O)CC[C@@H]2[C@H]3CCc4cc(OC)ccc4[C@@H]3CC[C@@]21C	·	1.6%[17.1 µM]	·	·	1.6%[20.6 µM]	·
C/C(=N\OC(=O)c1ccc(Br)cc1)c1ccccn1	0.536µM*	?	-7.5%	2.1%	0.3%	-1.0%
CC1=NN(c2ccccc2)C(=O)/C1=C\c1ccc(Br)s1	9.53µM*	-6.9%	-4.0%	?	-0.3%[1.84 µM]	1.7%

High-throughput results deposited in PubChem BioAssay by National Center for Advancing Translational Sciences (NCATS).
